# Measurements reported in PubChem BioAssay.
# Activity calls are given as the source filed them. The rule behind the calls is not given here.
# Molecular target: Pantothenate synthetase (Mycobacterium tuberculosis (strain ATCC 25618 / H37Rv)) (UniProt P9WIL5)
# Experiment: Coupled enzyme confirmation of inhibitors against recombinant Mtb PanC (AID 375);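 note: 0% = full reaction with vehicle and 100% = no enzyme background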
# Settings: coupled enzyme assay; at 10 µM, active compounds read high
# Pantothenate synthetase (Mycobacterium tuberculosis (strain ATCC 25618 / H37Rv)), sequence (P9WIL5 whole entry, looked up): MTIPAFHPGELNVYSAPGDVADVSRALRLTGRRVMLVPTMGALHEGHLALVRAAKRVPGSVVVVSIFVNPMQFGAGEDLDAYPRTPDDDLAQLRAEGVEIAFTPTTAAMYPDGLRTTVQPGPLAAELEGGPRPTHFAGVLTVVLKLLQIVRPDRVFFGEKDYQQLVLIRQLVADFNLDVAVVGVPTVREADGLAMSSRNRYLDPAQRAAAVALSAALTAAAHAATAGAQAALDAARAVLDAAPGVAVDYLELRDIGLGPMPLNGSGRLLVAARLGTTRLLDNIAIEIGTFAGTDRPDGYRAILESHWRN
row,SMILES,inhibition
1,O=C(c1cccs1)c1cn(CC(=O)N2CCc3ccccc3C2)c2ccccc12,2% (inactive)
2,CS(=O)(=O)N(CC(=O)O)c1cccc(Cl)c1,3% (inactive)
3,O=C(O)Cn1nc2ccccc2n1,0% (inactive)
4,C[C@@H]1C[C@H]2[C@@H]3C[C@H](F)C4=CC(=O)C=C[C@]4(C)[C@@]3(F)[C@@H](O)C[C@]2(C)[C@@]1(O)C(=O)CO,0% (inactive)
5,O=C(/C=C/N1CCOCC1)c1ccc(-c2ccccc2)cc1,4% (inactive)
6,CN(C)S(=O)(=O)Nc1ccc(Br)cc1F,0% (inactive)
7,COc1ccc(OC(C)C(=O)N2CCN(c3ccccn3)CC2)cc1 (centres undefined),7% (inactive)
8,O=C1c2cccnc2C(O)N1Cc1ccc(F)cc1 (centres undefined),9% (inactive)
9,O=C(NC1CCCCC1)C1CC(O)CN1C(=O)OCc1ccccc1 (centres undefined),0% (inactive)
10,Cc1cc(C)c(C#N)c(SCc2ccc(C#N)cc2)n1,0% (inactive)
11,OC1(c2cccc(C(F)(F)F)c2)CCNCC1,4% (inactive)
12,COc1ccc(NC(=O)c2oc3ccccc3c2NC(=O)c2ccco2)cc1,0% (inactive)
13,O=C(CCC(=O)N(c1cccc(F)c1)C(C(=O)NC1CCCC1)c1ccncc1)Nc1cccnc1 (centres undefined),0% (inactive)
14,COCc1[nH]nc2c1C(c1cc(OC)c(O)c(OC)c1)C(C#N)=C(N)O2 (centres undefined),0% (inactive)
15,COC(=O)c1ccc2c(=O)n(NC(C)=O)c(=S)[nH]c2c1,0% (inactive)
16,COC(=O)[C@@H](NC(=O)NCc1ccccc1Cl)C(C)C,0% (inactive)
17,COc1oc(-c2ccccc2)nc1C(F)(F)F,0% (inactive)
18,CC(=O)NCC(=O)OC(C)C(=O)Nc1ccc(C(C)=O)cc1 (centres undefined),3% (inactive)
19,Brc1ccc(-c2nnc3sc(CN4CCC5(CC4)OCCO5)cn23)cc1,0% (inactive)
20,Cc1cc(C)n(-c2nc3c(c(=O)[nH]c(=O)n3C)n2Cc2ccc(F)cc2)n1,0% (inactive)

row,SMILES,inhibition
1,COc1ccc(C)cc1NC(=O)COCC(=O)O,0% (inactive)
2,COCCCNC(=O)CC(NS(=O)(=O)c1ccc(Cl)cc1)c1ccco1 (centres undefined),0% (inactive)
3,COc1cc(C)nc(OCCNC(=O)COc2ccc(Cl)cc2C)n1,5% (inactive)
4,COC(=O)c1ccccc1NC(=O)c1cnc2sccn2c1=O,5% (inactive)
5,O=C(Nc1ccncc1)c1cncc(Br)c1,0% (inactive)
6,CCOc1ccc(N(CC(=O)Nc2cccc(OC)c2)S(=O)(=O)c2c(C)noc2C)cc1,11% (inactive)
7,COc1cccc(NC(=O)NC2(C(F)(F)F)Oc3ccccc3O2)c1,0% (inactive)
8,COc1ccc(/C(O)=C2/C(=O)C(=O)N(CC3CCCO3)C2c2cccc(OC)c2)cc1 (centres undefined),0% (inactive)
9,CCc1ccccc1NC(=O)CCc1nc(-c2ccc(C)cc2)no1,0% (inactive)
10,O=C(CN1CCN(C2CCCCC2)CC1)Nc1ccccc1-c1ccccc1,6% (inactive)
11,Cc1cc(C)cc(NC(=O)CSc2nnc(Cc3cccn3C)n2-c2ccc(F)cc2)c1,6% (inactive)
12,O=C1NC(=O)C(CC(=O)N(Cc2ccco2)C2(C(=O)NC3CCCC3)CCCCC2)N1 (centres undefined),0% (inactive)
13,CCOC(=O)c1cc(CC)sc1NC(=O)CCC(=O)O,2% (inactive)
14,CC(=O)c1cccc(N(CC(=O)N2CCCC2)S(C)(=O)=O)c1,0% (inactive)
15,Cc1ccc2c(C(=O)CN3CCSCC3)c(C)[nH]c2c1,0% (inactive)
16,O=C(Nc1ccc(F)cc1)NC1CCN(Cc2nnnn2Cc2ccco2)CC1,0% (inactive)
17,C=C(C)Cn1c(CCCNC(=O)C(C)(C)C)nc2ccccc21,0% (inactive)
18,COc1ccc(C(=O)NCCc2nnc(SCc3nc4ccccc4c(=O)[nH]3)n2C)cc1,0% (inactive)
19,COc1ccc(N2CCN(C(=O)CSc3ccccc3)CC2)cc1,6% (inactive)
